Records with an inconclusive call do not appear. A call without a number means that no potency is given here. Activity calls are given as the source filed them. Calls follow the shape of the dose curve; as a rule, active = well fitted curve in the direction sought with a large enough effect; inconclusive = small, poorly fitted or top-dose-only effect, or another doubt; inactive = no such curve, though single readings can be large; an effect the other way counts as inactive or inconclusive.
Key:
[1] = molecular target: Glutathione peroxidase 1 (Homo sapiens) (UniProt P07203); test: Primary qHTS Assay for Inhibitors of Recombinant Selenoprotein Glutathione Peroxidase 1 (GPX1) (AID 1845191); also: nearly all actives have a fitted effect of over 65% in size
Sequence of Glutathione peroxidase 1 (Homo sapiens) (P07203 whole entry, looked up): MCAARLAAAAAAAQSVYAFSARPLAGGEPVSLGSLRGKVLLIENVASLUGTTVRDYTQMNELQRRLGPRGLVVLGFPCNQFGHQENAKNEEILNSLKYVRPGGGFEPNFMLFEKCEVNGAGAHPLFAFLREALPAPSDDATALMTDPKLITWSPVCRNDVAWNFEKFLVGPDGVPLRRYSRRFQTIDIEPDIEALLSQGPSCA
Outline: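 GPX1 10 nM, GR 100 nM, GSH 1 mM, NADPH 0.5 mM, CHP 0.5 mM (final). 30-min cpd preincubation, RT. Ex340/Em450 read t=0, t=15 min.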

[2] = molecular target: Luciferin 4-monooxygenase (Photinus pyralis) (UniProt P08659); test: Primary firefly luciferase (FLuc) qHTS assay for identification of artifact compounds. (AID 1845220); details: outcome: dose series up to 54.1 µM unless noted; also: nearly all actives have a fitted effect of over 60% in size
Outline: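 qHTS, 15 min compound preincubation with substrate (10 uM luciferin, 10 uM ATP) at RT, then 10 nM FLuc; 5 min; luminescence; % inhibition vs no-enzyme/DMSO controls, 4-parameter Hill fit.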

[3] = Primary fluorescence-based thiol-reactive (MSTI) qHTS assay for identification of artifact compounds. (AID 1845221);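 also: thiol-reactive compounds lower the probe fluorescence signal; nearly all actives have a fitted effect of over 65% in size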
Outline: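 First, 4 uM MSTI in 2% DMSO/PBS pH 7.4 was dispensed; next, compounds were added; then plates sat 1 h at room temperature without light. Finally, emission at 598 nm was recorded.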

[4] = tested on: Nanoluciferase (engineered Oplophorus gracilirostris luciferase); test: Primary Nanoluciferase (NLuc) qHTS assay for identification of artifact compounds. (AID 1845222)
Outline: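 Luminescence read-out of secreted NLuc in S16 cell conditioned medium (1:55); compounds tested with 15 min RT preincubation, then Nano-Glo substrate 1:100, 5 min. % inhibition vs no-enzyme and DMSO controls, 4-parameter Hill fit.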

[5] = Quantitative High-Throughput drug screen in 47 multiple myeloma cell lines against the NCATS MIPE library collection: FR4_PLB cell viability assay (AID 1918924; also: nearly all actives have a fitted effect of over 35% in size; also: potency is read from the fitted curve at half-maximal effect)
Outline: (§1)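 qHTS of the MIPE 4.0 collection: 500 myeloma cells/well, 48 h drug exposure at 37C in 5% CO2, then CellTiter-Glo for 5 min at room temperature before luminescence reading.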

[6] = Quantitative High-Throughput drug screen in 47 multiple myeloma cell lines against the NCATS MIPE library collection: EJM_DSMZ cell viability assay (AID 1918926; also: nearly all actives have a fitted effect of over 30% in size; also: potency is read from the fitted curve at half-maximal effect)
Outline: (§2)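 Inhibition of cell viability is measured here. Each line was plated at 500 cells per well, treated with MIPE 4.0 drugs, kept 48 hours at 37C, then assayed for ATP content by CellTiter-Glo luminescence.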

[7] = Quantitative High-Throughput drug screen in 47 multiple myeloma cell lines against the NCATS MIPE library collection: ARD_JJKsccE7 cell viability assay (AID 1918929; also: potency is read from the fitted curve at half-maximal effect)
Outline: as §2

[8] = Quantitative High-Throughput drug screen in 47 multiple myeloma cell lines against the NCATS MIPE library collection: Karpas417_ECACC cell viability assay (AID 1918961); details: Karpas417 myeloma viability, CellTiter-Glo ATP luminescence, 48 h; viability (% of DMSO): at 45.8 µM (top of the series); also: potency is read from the fitted curve at half-maximal effect
Outline: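 Luminescent ATP measurement with CellTiter-Glo gives viability, scaled between DMSO-only wells (100%) and media-only wells (0%). Cells, 500 per well, faced library compounds for 48 hours at 37C.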

[9] = Quantitative High-Throughput drug screen in 47 multiple myeloma cell lines against the NCATS MIPE library collection: JIM3_ECACC cell viability assay (AID 1918963; also: nearly all actives have a fitted effect of over 35% in size; also: potency is read from the fitted curve at half-maximal effect)
Outline: as §1

[10] = Quantitative High-Throughput drug screen in 47 multiple myeloma cell lines against the NCATS MIPE library collection: Delta47_JCRB cell viability assay (AID 1918925; also: nearly all actives have a fitted effect of over 45% in size; also: potency is read from the fitted curve at half-maximal effect)
Outline: as §2

[11] = Quantitative High-Throughput drug screen in 47 multiple myeloma cell lines against the NCATS MIPE library collection: AMO1_DSMZ cell viability assay (AID 1918927; also: nearly all actives have a fitted effect of over 30% in size; also: potency is read from the fitted curve at half-maximal effect)
Outline: as §2

[12] = Quantitative High-Throughput drug screen in 47 multiple myeloma cell lines against the NCATS MIPE library collection: ARP1_JJKsccF8 cell viability assay (AID 1918928; also: potency is read from the fitted curve at half-maximal effect; nearly all actives have a fitted effect of over 40% in size)
Outline: (§3)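 CellTiter-Glo luminescence after 48 h exposure gives viability, scaled between DMSO-only (100%) and media-only (0%) controls. Library compounds are pinned onto 500 myeloma cells per well, incubated at 37C with 5% CO2.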

[13] = Quantitative High-Throughput drug screen in 47 multiple myeloma cell lines against the NCATS MIPE library collection: Karpas620_DSMZ cell viability assay (AID 1918959); also: nearly all actives have a fitted effect of over 30% in size; also: potency is read from the fitted curve at half-maximal effect
Outline: as §1

[14] = Quantitative High-Throughput drug screen in 47 multiple myeloma cell lines against the NCATS MIPE library collection: KHM11_PLB cell viability assay (AID 1918962); also: nearly all actives have a fitted effect of over 35% in size; also: potency is read from the fitted curve at half-maximal effect
Outline: as §1

[15] = Quantitative High-Throughput drug screen in 47 multiple myeloma cell lines against the NCATS MIPE library collection: JIM1_ECACC cell viability assay (AID 1918964; also: potency is read from the fitted curve at half-maximal effect)
Outline: as §2

[16] = molecular target: Phospholipid hydroperoxide glutathione peroxidase GPX4 (Homo sapiens) (UniProt P36969); test: Primary qHTS Assay for Inhibitors of Recombinant Selenoprotein Glutathione Peroxidase 4 (GPX4) (AID 1845192); also: nearly all actives have a fitted effect of over 65% in size
Sequence of Phospholipid hydroperoxide glutathione peroxidase GPX4 (Homo sapiens) (P36969 whole entry, looked up): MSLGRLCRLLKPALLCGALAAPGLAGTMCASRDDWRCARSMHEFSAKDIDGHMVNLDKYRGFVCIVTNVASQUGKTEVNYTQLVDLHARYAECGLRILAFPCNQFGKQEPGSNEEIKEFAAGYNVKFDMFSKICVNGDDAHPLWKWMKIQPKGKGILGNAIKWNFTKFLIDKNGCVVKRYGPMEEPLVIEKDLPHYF
Outline: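 qHTS, GR-coupled: GPX4 200 nM + cpd 30 min RT → GSH 1 mM, NADPH 0.5 mM, GR 100 nM → CHP 0.5 mM start; fluor 340/450 at t0 and t15 min; no-enzyme wells as control.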

[17] = Quantitative High-Throughput drug screen in 47 multiple myeloma cell lines against the NCATS MIPE library collection: KMM1_JCRB cell viability assay (AID 1918960); also: nearly all actives have a fitted effect of over 30% in size; also: potency is read from the fitted curve at half-maximal effect
Outline: as §3

| SMILES | Potency [1] | outcome [2] | Potency [3] | outcome [4] | Potency [5] | Potency [6] | Potency [7] | Potency [8] | Potency [9] | Potency [10] | Potency [11] | Potency [12] | Potency [13] | Potency [14] | Potency [15] | Potency [16] | Potency [17] | viability (% of DMSO) [8] |
| --- | --- | --- | --- | --- | --- | --- | --- | --- | --- | --- | --- | --- | --- | --- | --- | --- | --- | --- |
| CC(=O)N(C)c1cccc(-c2ccnc3c(C(=O)c4cccs4)cnn23)c1 | inactive | inactive | inactive | inactive | inactive | inactive | 20.9 µM (active) | 23.5 µM (active) | inactive | – | – | – | – | – | – | – | – | – |
| Cc1ccccc1-n1c(Cn2ncc3c(N)ncnc32)nc2cccc(C)c2c1=O | inactive | inactive | inactive | inactive | 4.69 µM (active) | 16.6 µM (active) | 0.118 µM (active) | – | 418 nM (active) | 209 nM (active) | 148 nM (active) | 4.69 µM (active) | 0.0372 µM (active) | 0.332 µM (active) | 66.2 nM (active) | – | – | – |
| COCC1(CO)C(=O)C2CCN1CC2 (configuration not stated) | inactive | – | – | – | 16.6 µM (active) | 20.9 µM (active) | 20.9 µM (active) | 3.72 µM (active) | 18700 nM (active) | – | – | 1.48 µM (active) | 23.5 µM (active) | 7.43 µM (active) | 6620 nM (active) | inactive | – | – |
| O=c1[nH]c2ccc(Cl)cc2c(N[C@@H]2CN3CCC2CC3)c1-c1nc2ccccc2[nH]1 | inactive | inactive | inactive | inactive | 0.0743 µM (active) | 0.418 µM (active) | 0.935 µM (active) | 0.332 µM (active) | 74.3 nM (active) | 93.5 nM (active) | 74.3 nM (active) | 2.64 µM (active) | 5.9 µM (active) | 0.235 µM (active) | 41.8 nM (active) | – | – | – |
| N=c1c2c(-c3ccccc3)c(-c3ccccc3)n(Cc3ccccc3)c2ncn1C1CCC(O)CC1 (configuration not stated) | inactive | – | – | – | – | – | 8.33 µM (active) | – | 743 nM (active) | 166 nM (active) | 526 nM (active) | 14.8 µM (active) | 9.35 µM (active) | – | 833 nM (active) | inactive | – | – |
| CCN1CCN(C(=O)Cc2ccc(Nc3ncc(F)c(Nc4ccc(C(=O)Nc5ccccc5Cl)cc4)n3)cc2)CC1 | inactive | inactive | inactive | inactive | 3.72 µM (active) | 8.33 µM (active) | 0.743 µM (active) | 2.96 µM (active) | 3720 nM (active) | 1320 nM (active) | 1050 nM (active) | – | 1.87 µM (active) | 2.35 µM (active) | 2090 nM (active) | inactive | – | – |
| CCOP(=O)(OCC)C(C)NC(=O)N(CCCl)N=O (configuration not stated) | inactive | – | – | – | inactive | inactive | inactive | inactive | inactive | inactive | inactive | – | inactive | inactive | – | inactive | inactive | – |
| CCN(CC)C(=O)c1ccc(C2=CC3(CCNCC3)Oc3cccc(O)c32)cc1 | inactive | inactive | inactive | inactive | – | inactive | inactive | – | inactive | inactive | inactive | – | inactive | – | – | – | – | – |
| C[C@](O)(COc1ccc(C#N)cc1)C(=O)Nc1ccc(C#N)c(C(F)(F)F)c1 | inactive | – | – | – | inactive | – | – | 23.5 µM (active) | – | – | – | – | – | – | – | inactive | – | – |
| CC(C)(O)C(=O)Nc1ccc([N+](=O)[O-])c(C(F)(F)F)c1 | inactive | – | – | – | inactive | – | 23.5 µM (active) | – | – | 7430 nM (active) | 11800 nM (active) | – | 18.7 µM (active) | 20.9 µM (active) | – | inactive | – | – |
| CC1(N2CCC(n3c([C@@H]4CCCNC4)nc4ccccc43)CC2)CCCCCCC1 | inactive | inactive | inactive | inactive | 23.5 µM (active) | inactive | – | – | – | 13200 nM (active) | 26400 nM (active) | – | 9.35 µM (active) | 6.62 µM (active) | – | – | 16.6 µM (active) | – |
| c1ccc2c(CN3CCNCC3)cccc2c1 | inactive | – | – | – | inactive | inactive | inactive | – | inactive | inactive | inactive | – | inactive | inactive | inactive | inactive | inactive | – |
| CC(C)[C@]12O[C@H]1[C@@H]1O[C@]13[C@]1(O[C@H]1C[C@H]1C4=C(CC[C@@]13C)C(=O)OC4)[C@@H]2O | inactive | inactive | inactive | inactive | – | – | – | – | – | – | – | – | – | – | – | inactive | – | – |
| COc1cc([C@@H]2c3cc4c(cc3[C@@H](O)C3COC(=O)C32)OCO4)cc(OC)c1O (some centres not stated) | inactive | – | – | – | 0.0066 µM (active) | 0.0469 µM (active) | 0.0083 µM (active) | – | 33.2 nM (active) | 26.4 nM (active) | 1 nM (active) | 0.0209 µM (active) | 0.0187 µM (active) | – | 4.2 nM (active) | – | 0.0187 µM (active) | – |
| COC1=C[C@@H]2[C@@H]3Cc4ccc(OC)c(O)c4[C@]2(CCN3C)CC1=O | inactive | inactive | inactive | inactive | – | – | 6.62 µM (active) | 10.5 µM (active) | 9350 nM (active) | 3320 nM (active) | 3320 nM (active) | 26.4 µM (active) | 20.9 µM (active) | 4.69 µM (active) | – | – | – | – |
| CSCC[C@@H](NC(=O)[C@@H](Cc1ccccc1)NC(=O)CNC(=O)CNC(=O)[C@@H](N)Cc1ccc(O)cc1)C(=O)O | inactive | – | – | – | inactive | inactive | inactive | – | inactive | inactive | inactive | – | – | inactive | – | – | – | 132% (active) |

Reference: PubChem BioAssay (NCATS)
